From PubChem BioAssay (Tox21)
Records with an inconclusive call do not appear. Active and inactive are the calls of the source. The call rests on the fitted dose curve; in most records, active means well fitted curve in the direction sought with a large enough effect in the repeat runs; inconclusive means weak or mixed curves; inactive means no such curve, though single readings can be large; an effect the other way counts as inactive or inconclusive.

Assays:
[1] = A CellTox Green Cytotoxicity Assay to monitor cytotoxicity in HEK293 cells - 32 hour (AID 1224881); further: nearly all actives have a fitted effect of over 40% in size
Outline: (§1)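 Seeding of HEK293 cells together with cytotoxicity dye preceded a 5 h incubation at 37 C/5% CO2. Test compounds in DMSO were then added and fluorescence monitored across 40 h.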

[2] = A CellTox Green Cytotoxicity Assay to monitor cytotoxicity in HepG2 cells - 0 hour (AID 1224882); further: nearly all actives have a fitted effect of over 35% in size
Outline: (§2)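 Nonlytic assay: viable cells exclude the dye, so fluorescence scales with cell death. HepG2 at 600 cells/well, compounds added after 5 h, signal read across 40 h.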

[3] = A CellTox Green Cytotoxicity Assay to monitor cytotoxicity in HepG2 cells - 32 hour (AID 1224883); further: nearly all actives have a fitted effect of over 50% in size
Outline: as §2

[4] = A CellTox Green Cytotoxicity Assay to monitor cytotoxicity in HEK293 cells - 8 hour (AID 1224884); further: nearly all actives have a fitted effect of over 35% in size
Outline: as §1

[5] = qHTS RealTime-Glo MT Cell Viability Assay in HEK293 cells - 24 hour (AID 1224886); further: top concentration of the series differs between compounds; nearly all actives have a fitted effect of over 50% in size
Outline: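 HEK293 cells were seeded at 600 cells/well together with NanoLuc luciferase and cell-permeant prosubstrate, preincubated 5 h at 37 C/5% CO2, then given compound in DMSO by pintool. Luminescence from viable-cell prosubstrate reduction was read repeatedly over 40 h.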

[6] = qHTS RealTime-Glo MT Cell Viability Assay in HEK293 cells - 8 hour (AID 1224887); further: top concentration of the series differs between compounds; nearly all actives have a fitted effect of over 50% in size
Outline: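 Tox21 screen in HEK293 using RealTime-Glo MT chemistry, with cells and reagent co-dispensed. Luminescence proportional to viable cell number was captured at intervals during 40 h compound exposure at 37 C.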

[7] = A CellTox Green Cytotoxicity Assay to monitor cytotoxicity in HEK293 cells - 16 hour (AID 1224888); further: nearly all actives have a fitted effect of over 35% in size
Outline: as §1

[8] = qHTS RealTime-Glo MT Cell Viability Assay in HepG2 cells - 0 hour (AID 1224889); further: nearly all actives have a fitted effect of over 50% in size
Outline: (§3)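 HepG2 cells were seeded at 600 cells/well together with NanoLuc luciferase and a cell-permeant prosubstrate, preincubated 5 h at 37 C/5% CO2, then pin-dosed with compounds in DMSO. Nonlytic luminescence from viable cells was read at each time point.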

[9] = A CellTox Green Cytotoxicity Assay to monitor cytotoxicity in HepG2 cells - 8 hour (AID 1224890); further: nearly all actives have a fitted effect of over 45% in size
Outline: as §2

[10] = qHTS RealTime-Glo MT Cell Viability Assay in HepG2 cells - 16 hour (AID 1224885); further: nearly all actives have a fitted effect of over 50% in size
Outline: as §3

Measured: Potency

Cc1nnc(NS(=O)(=O)c2ccc(N)cc2)s1
not listed: [10]
inactive: all other assays above

OB(O)O
inactive: all assays above

COCN(COC)c1nc(N(COC)COC)nc(N(COC)COC)n1
not listed: [10]
inactive: all other assays above

CC(=O)OC[C@H]1O[C@@](COC(C)=O)(O[C@H]2O[C@H](COC(C)=O)[C@@H](OC(C)=O)[C@H](OC(C)=O)[C@H]2OC(C)=O)[C@@H](OC(C)=O)[C@@H]1OC(C)=O
inactive: all assays above

OC[C@H]1O[C@@H](Oc2ccc(O)cc2)[C@H](O)[C@@H](O)[C@@H]1O
inactive: all assays above

NC(N)=S
inactive: all assays above

CCc1cccc(O)c1
not listed: [10]
inactive: all other assays above

OC1CCCCC1
inactive: all assays above

CCOC(=O)CC(=O)OCC
inactive: all assays above

CC/C=C(\C(=O)N[C@@H]1C(=O)N2C(C(=O)OCOC(=O)C(C)(C)C)=C(COC(N)=O)CS[C@H]12)c1csc(N)n1
inactive: all assays above

N[C@@H](Cc1cc(I)c(Oc2ccc(O)c(I)c2)c(I)c1)C(=O)O
inactive: all assays above

O=c1c(O)c(-c2ccc(O)c(O)c2)oc2cc(O)cc(O)c12
not listed: [8]
inactive: all other assays above

COc1c(Cl)ccc(Cl)c1C(=O)O
inactive: all assays above

NC(=O)c1ncn([C@@H]2O[C@H](CO)[C@@H](O)[C@H]2O)n1
inactive: all assays above

CCn1cc(C(=O)O)c(=O)c2cc3c(cc21)OCO3
not listed: [10]
inactive: all other assays above

CC(C)(C)NC[C@H](O)COc1nsnc1N1CCOCC1
not listed: [10]
inactive: all other assays above

O=C1O[C@H]([C@H](O)CO)C(O)=C1O
not listed: [10]
inactive: all other assays above

CC(C)c1ccc(C(C)C)cc1
inactive: all assays above

NC(=O)NC(N)=O
inactive: all assays above

CC(O)CNCC(C)O (centres undefined)
not listed: [10]
inactive: all other assays above

CC(C)=CCC/C(C)=C/C=O
inactive: all assays above

CCCCCCCCCCCCCC(=O)O
inactive: all assays above

N#CCC(=O)O
inactive: all assays above

COC(=O)CCCCC(=O)OC
inactive: all assays above

Clc1cccc(Cl)c1NC1=NCCN1
inactive: all assays above

C=CC(C)(C)C
inactive: all assays above

OCc1ccc(Cl)cc1Cl
inactive: all assays above

CCc1cccc(CC)c1N
inactive: all assays above

C=C(C)CC(C)(C)C
inactive: all assays above

CN1CCCC1=O
not listed: [10]
inactive: all other assays above

CCCOC(=O)NCCCN(C)C
inactive: all assays above

Brc1ccc(Oc2ccc(Br)cc2)cc1
inactive: all assays above

O=C1C(N(CO)C(=O)NCO)N(CO)C(=O)N1CO (centres undefined)
inactive: all assays above

C=CC(=O)NCOCCCC
inactive: all assays above

CC(=O)OC/C=C(\C)CCC=C(C)C
inactive: all assays above

CC(=O)C(C)C
inactive: all assays above

C=C(CC(=O)O)C(=O)O
inactive: all assays above

Cc1cccc(C)c1[N+](=O)[O-]
inactive: all assays above

CC1(C)[C@@H](O[C@H]2O[C@H](C(=O)O)[C@@H](O)[C@H](O)[C@H]2O[C@@H]2O[C@H](C(=O)O)[C@@H](O)[C@H](O)[C@H]2O)CC[C@]2(C)[C@H]3C(=O)C=C4[C@@H]5C[C@@](C)(C(=O)O)CC[C@]5(C)CC[C@@]4(C)[C@]3(C)CC[C@@H]12
not listed: [8] | [10]
inactive: all other assays above

O=C(NCC1CCCCN1)c1cc(OCC(F)(F)F)ccc1OCC(F)(F)F (centres undefined)
not listed: [3]
inactive: all other assays above

CCCCCNCCCCC
not listed: [3] | [10]
inactive: all other assays above

Cc1ccc([N+](=O)[O-])cc1N
not listed: [3]
inactive: all other assays above

C[Si](C)(C)N[Si](C)(C)C
not listed: [3]
inactive: all other assays above

Nc1cccc(N)n1
not listed: [10]
inactive: all other assays above

COC(=O)OC
not listed: [3] | [10]
inactive: all other assays above

CC1(C)C(=O)N(Cl)C(=O)N1Cl
not listed: [3]
inactive: all other assays above

CS(=O)(=O)c1ccc(Cl)cc1
not listed: [3]
inactive: all other assays above

COc1ccc([C@@H]2CC(=O)c3c(O)cc(O[C@@H]4O[C@H](CO[C@@H]5O[C@@H](C)[C@H](O)[C@@H](O)[C@H]5O)[C@@H](O)[C@H](O)[C@H]4O)cc3O2)cc1OC
not listed: [1]
inactive: all other assays above

OCC(O)CS (centres undefined)
not listed: [3] | [10]
inactive: all other assays above

CCCCC(CC)COC(=O)c1ccc(C(=O)OCC(CC)CCCC)cc1 (centres undefined)
not listed: [10]
inactive: all other assays above

Cc1ccccc1Cl
not listed: [3]
inactive: all other assays above
